Cycloheximide cs – Cycloheximide Counterscreen for Small Molecule Inhibitors of Shiga Toxin. cell reporter, cycloheximide protein synthesis inhibition counterscreen. max response, %. 300,000 tested, 12% active; in the data active = max response mostly above about 13%, no sharp cut-off; inactive = mostly below about 14%; note: read at 38.3 µM for the half of the compounds with a filed dose
Shiga toxin inh – A qHTS for Small Molecule Inhibitors of Shiga Toxin. Vero cells, Shiga toxin protein synthesis inhibition reporter. inhibition, % at 38.7 µM. 290,000 tested, 9.2% active; in the data active = inhibition mostly above about 28%, no sharp cut-off; inactive = mostly below about 43%
Marburg entry inh – qHTS for inhibitors of binding or entry into cells for Marburg Virus; 300,000 tested, 1.8% active; Marburg virus pseudotyped entry inhibition, cell reporter; Potency, µM (series often up to 37.8 µM), usual class: inhibitors; AID 540276, 2011; calls by dose curve; tested in HEK293 cells
Pf growth 96h – Primary qHTS for delayed death inhibitors of the malarial parasite plastid, 96 hour incubation | 320,000 tested, 6.9% active | AID 504834, 2011 | Potency, µM (highest dose often 28.7 µM), hits mostly inhibitors | P. falciparum luciferase reporter growth, 96 h
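Readout is luminescence from an integrated firefly luciferase in P. falciparum. Red cells, 2% hematocrit and 0.05% parasitemia final, were cultured with compound through two parasite generations (96 hours) at 37 C, 5% CO2.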
Pf growth 48h – Primary qHTS for delayed death inhibitors of the malarial parasite plastid, 48 hour incubation. P. falciparum luciferase growth in erythrocytes, 48 h. Potency, µM (series often up to 28.7 µM), actives largely listed as inhibitors. 310,000 tested, 5.9% active
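Firefly luciferase activity from engineered P. falciparum reports growth; inhibitors lower the luminescent signal. Cultures contained 2% hematocrit erythrocytes at 0.1% final parasitemia.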
Lassa entry inh – qHTS for Inhibitors of binding or entry into cells for Lassa Virus | Lassa virus pseudotype entry inhibition, cell reporter | Potency, µM (series often up to 37.9 µM), hits mostly inhibitors | 300,000 tested, 1.2% active; calls by dose curve; tested in HEK293 cells; note: nearly all actives have a fitted effect of over 50% in size
Large screens that a line does not name were inactive. This is a sample that favours compounds with a hit; in the whole collection about 19% have one here. Unless noted, calls come from the whole dose curve; as a rule, active = well fitted inhibition curve with a large enough effect; inconclusive = small, poorly fitted or top-dose-only effect, or another doubt; inactive = no such curve, though single readings can be large or run the other way.

Cc1ccsc1C1C=C(c2cccc(Br)c2)Nc2ncnn21 (stereo not given)	Marburg entry inh inconclusive, Pf growth 96h 12µM
Cc1cc(C)c(OCC(O)CN2CCN(C(=O)c3ccccc3)CC2)c(C)c1 (stereo not given)	Pf growth 96h 6.6µM, Pf growth 48h inconclusive (no result: Marburg entry inh, Lassa entry inh)
CC(=O)c1cccc(NC(=O)c2cccc(NC(=O)c3ccco3)c2)c1	none (no result: Shiga toxin inh)
CCC(C)(C)C1CCc2[nH]nc(C(=O)NCc3ccccn3)c2C1 (stereo not given)	Pf growth 96h 9.28µM, Pf growth 48h 14.7µM (no result: Cycloheximide cs, Shiga toxin inh, Marburg entry inh, Lassa entry inh)
Cc1occc1C(=O)Nc1ccc(OCc2ccccc2)cc1	Marburg entry inh inconclusive
CCCN1CCN(C(c2cc3cc(OCC)ccc3[nH]c2=O)c2nnnn2C2CCCCC2)CC1 (stereo not given)	Marburg entry inh inconclusive, Pf growth 48h inconclusive
O=C(Nc1nc2c(F)cc(F)cc2s1)c1ccccn1	Cycloheximide cs 35, Shiga toxin inh 95, Marburg entry inh inconclusive, Pf growth 96h inconclusive, Lassa entry inh 7.1µM
O=C1N(Cc2cccc(Cl)c2)C[C@@H]2C[C@@H](c3cccn3-c3cccnc3)N3CCC[C@@]123	Marburg entry inh 13µM, Pf growth 48h 9.3µM, Lassa entry inh inconclusive
Cc1ccccc1CN1C[C@@H]2C[C@@H](c3cn[nH]c3-c3ccc(F)cc3)N3CCC[C@@]23C1=O	Marburg entry inh inconclusive, Pf growth 48h inconclusive, Lassa entry inh inconclusive
CCc1cc(=O)oc2c3c(cc(OCC(=O)NC4CC4)c12)OC(C)(C)CC3	Pf growth 96h 4.1µM, Pf growth 48h inconclusive (no result: Marburg entry inh, Lassa entry inh)
O=C(COc1ccc2c3c(c(=O)oc2c1)CCC3)NC1CCN(Cc2ccccc2)CC1	Pf growth 96h inconclusive (no result: Marburg entry inh, Lassa entry inh)
O=C(Nc1ccccc1)Nc1scc2c1c(=O)oc1ccccc12	none (no result: Marburg entry inh, Lassa entry inh)
COc1ccc(NC(=O)C2CC(c3ccccc3Cl)=NO2)cc1 (stereo not given)	Cycloheximide cs 14, Marburg entry inh inconclusive
CN(C)C(=O)c1c([N+](=O)[O-])c(C(C)(C)C)nn1C	none
Cc1cc(NS(=O)(=O)c2ccc(N3C(=O)C4C5C=CC(C5)C4C3=O)cc2)nc(C)n1 (stereo not given)	Cycloheximide cs 14.4, Pf growth 96h inconclusive
CC(C)Cn1c(N)c(C(=O)NCC2CCCO2)c2nc3ccccc3nc21 (stereo not given)	Marburg entry inh inconclusive, Pf growth 96h inconclusive, Pf growth 48h inconclusive
COc1cccc(CN(CC2CCCO2)S(=O)(=O)c2ccc(-n3cnnn3)c(OC)c2)c1 (stereo not given)	Pf growth 48h inconclusive
COc1ccc(C=O)cc1COc1ccc2c(c1)OCO2	none (no result: Cycloheximide cs, Shiga toxin inh)
COc1ccccc1C1C=C(c2ccc(Cl)cc2)Nc2nc(N3C(=O)CCC3=O)nn21 (stereo not given)	Lassa entry inh inconclusive
O=c1[nH]c2ccccc2nc1Cc1ccccc1	Pf growth 96h inconclusive
O=[N+]([O-])c1ccc(-c2c(O)c3ccccc3c3nc4ccccc4nc23)cc1	Pf growth 48h inconclusive
CCCOc1cccc(C(=O)Nc2ccc(CN3CCOCC3)cc2)c1	Pf growth 96h inconclusive (no result: Marburg entry inh, Lassa entry inh)
N=c1oc2cc(O)ccc2cc1C(=O)Nc1ccc(Br)cc1	Cycloheximide cs 29, Shiga toxin inh 41, Marburg entry inh inconclusive, Pf growth 96h 0.74µM, Lassa entry inh inconclusive
CCCCc1ccc(NC(=O)CSc2nc(=O)n(CCN(C)C)c3c2CCC3)cc1	Marburg entry inh inconclusive, Pf growth 96h inconclusive, Pf growth 48h 12µM, Lassa entry inh inconclusive (no result: Cycloheximide cs, Shiga toxin inh)
COc1ccccc1NC(=O)c1ccc2nc(C)sc2c1	Cycloheximide cs 46, Shiga toxin inh 83, Pf growth 96h inconclusive
COc1ccc(N2CCN(C3CC(=O)NC3=O)CC2)cc1 (stereo not given)	Pf growth 96h inconclusive
Cc1ccc(C)c(NS(=O)(=O)c2cc(C(=O)NCCC3=CCCCC3)ccc2C)c1	Marburg entry inh inconclusive, Pf growth 96h inconclusive, Pf growth 48h inconclusive, Lassa entry inh inconclusive
CCOc1ccc(NC(=O)CCn2c(=O)[nH]c3ccsc3c2=O)cc1	Pf growth 96h 7.4µM (no result: Pf growth 48h)
Cc1ccc(C)c(NC(=O)c2ccc(S(=O)(=O)C(F)F)cc2)c1	Lassa entry inh inconclusive
Cc1ccc2c(c1)-c1c(cnn1CC(=O)Nc1ccccc1N1CCN(C)CC1)CO2	Marburg entry inh 9.2µM, Pf growth 48h 10µM, Lassa entry inh inconclusive
COc1ccc(NC(=O)c2cc3ccccn3n2)cc1	Cycloheximide cs 40 (no result: Marburg entry inh, Pf growth 48h, Lassa entry inh)
S=C(Nc1ccc(Br)cc1)NC1CCCC1	Cycloheximide cs 42, Shiga toxin inh 63, Pf growth 48h inconclusive, Lassa entry inh inconclusive
C=CCc1ccccc1OCCSc1nc(-c2ccccc2F)nc2cc(=O)[nH]n12	none (no result: Cycloheximide cs, Shiga toxin inh, Marburg entry inh, Pf growth 96h, Pf growth 48h)
O=C(CCNS(=O)(=O)c1cccc2nsnc12)NCCC1=CCCCC1	Marburg entry inh inconclusive
CCC(C)(C)NC(=O)/C=C/c1cnc2ccccc2n1	Cycloheximide cs 73, Shiga toxin inh 77, Marburg entry inh inconclusive, Lassa entry inh inconclusive
Cc1cc(S(=O)(=O)NCCC2=CCCCC2)ccc1Br	none (no result: Cycloheximide cs, Shiga toxin inh)
CC(=O)Oc1ccc(Cl)cc1/C=C/c1cc(OC(C)=O)c2ccccc2n1	Cycloheximide cs 19.8, Shiga toxin inh 33.9, Marburg entry inh inconclusive, Pf growth 96h inconclusive, Pf growth 48h 1.65µM, Lassa entry inh inconclusive
O=C(COC(=O)CC(c1ccccc1)c1ccccc1)NCc1ccccc1	Pf growth 96h inconclusive, Lassa entry inh 12µM
COC(=O)c1ccc(NC(=O)C(OC)c2ccccc2)cc1 (stereo not given)	Cycloheximide cs 17 (no result: Lassa entry inh)
COc1ccc(CNC(=O)CCCn2c(SCC(N)=O)nc3cc4c(cc3c2=O)OCO4)cc1	none (no result: Cycloheximide cs, Shiga toxin inh, Marburg entry inh, Pf growth 96h, Pf growth 48h)
CC(C)(C)c1ccc(C(=O)c2c[nH]c(C(=O)NCCc3ccccn3)c2)cc1	Marburg entry inh inconclusive, Pf growth 96h inconclusive, Pf growth 48h 10µM
CCCCCOC(=O)C1[C@H]2C(=O)N(Cc3cccs3)C[C@]23C=C[C@H]1O3 (stereo not given in full)	Pf growth 96h inconclusive (no result: Pf growth 48h)
Cc1ccc2nc(-c3ccc(NS(=O)(=O)c4ccc(F)c(F)c4)cc3)sc2c1	Cycloheximide cs 64, Shiga toxin inh 96, Marburg entry inh inconclusive, Lassa entry inh inconclusive
COc1ccc(N2C(=O)CC(C3CCCO3)C2=O)cc1 (stereo not given)	none
C/C(=N/OCO/N=C(\C)c1ccccc1)c1ccccc1	Marburg entry inh 3.5µM, Lassa entry inh inconclusive
COc1ccc(CS(=O)(=O)CC2(O)CCN(C(=O)c3cccc(C(F)(F)F)c3)CC2)cc1	Pf growth 48h 14.7µM
COC(=O)CSc1ncccc1-c1nc2ccccc2[nH]1	Cycloheximide cs 24, Shiga toxin inh active, Marburg entry inh inconclusive, Pf growth 96h inconclusive
